# This is a sample that favours compounds with a hit; in the whole collection about 21% have one here.
# CHX counter: counter-screen for Shiga toxin inhibitors: cycloheximide protein synthesis inhibition | cell reporter, cycloheximide protein synthesis inhibition counterscreen | max response, % | 12% of 300,000 active; in the data active = max response mostly above about 13%, no sharp cut-off; inactive = mostly below about 14%; also: read at 38.3 µM for the half of the compounds with a filed dose; 0% is about no effect
# Pf growth 48h: P. falciparum growth inhibition at 48 hours (one generation); P. falciparum luciferase growth in erythrocytes, 48 h; Potency, µM (titrated, usually from 28.7 µM), for the others: top-dose activity change, negative = inhibition, usual class: inhibitors; 5.9% of 310,000 active; AID 504832; also: potency is read from the fitted curve at half-maximal effect; % is scaled to controls: 0 for no effect and ±100 for the full control effect
#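 Luciferase-expressing P. falciparum in infected erythrocytes (2% hematocrit, 0.1% parasitemia final) in RPMI 1640/0.5% Albumax were exposed to compound for 48 hours at 37 C, 5% CO2; growth read as luminescence.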
# NS1 function inh: inhibitors of influenza NS1 protein function | 0.4% of 270,000 active | Potency, µM (series often up to 46.1 µM), without a hit: top-dose activity, positive = more growth | AID 2326; calls by dose curve; also: potency is read from the fitted curve at half-maximal effect; actives are rising curves; nearly all actives have a fitted effect of over 50% in size
#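 Growth recovery, yeast-based: influenza A NS1 expressed in S. cerevisiae causes slow growth, and suppressors are detected by OD600. The parent strain without NS1 is used as positive control.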
# Shiga inhibitor: blocks Shiga toxin action in Vero cells; AID 2315; 9.2% of 290,000 active; Vero cells, Shiga toxin protein synthesis inhibition reporter; inhibition, % at 38.7 µM; in the data active = inhibition mostly above about 28%, no sharp cut-off; inactive = mostly below about 43%; also: 0% is about no effect
# Sm TGR inh: blocks Schistosoma mansoni thioredoxin glutathione reductase; Q962Y6; purified TGR, DTNB reduction, TNB absorbance 405 nm; Potency, µM (doses to about 114 µM), for inactives: top-dose activity change, negative = inhibition, actives largely listed as inhibitors; 3% of 360,000 active; AID 485364; also: potency is read from the fitted curve at half-maximal effect; % is scaled to controls: 0 for no effect and ±100 for the full control effect; nearly all actives have a fitted effect of over 60% in size
#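 TGR 20 nM + NADPH 100 uM (dispensed conc.), cpd preinc 15 min RT; start with NADPH (500 uM addition) then DTNB (15 mM addition). Kinetic TNB absorbance, 405 nm filter. Four-parameter Hill fit across titration.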
# Pf growth 96h: P. falciparum growth inhibition at 96 hours | 6.9% of 320,000 active | AID 504834 | P. falciparum luciferase reporter growth, 96 h | Potency, µM (series often up to 28.7 µM), for inactives: at the highest dose activity change, negative = inhibition, actives largely listed as inhibitors; also: potency is read from the fitted curve at half-maximal effect; % is scaled to controls: 0 for no effect and ±100 for the full control effect
#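 Cell-based qHTS: luciferase-tagged P. falciparum in erythrocytes (2% hematocrit, 0.05% parasitemia final) incubated with compounds for 96 hours, 37 C, 5% CO2; luciferase detection reagent then added and luminescence measured.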
# * hit, by the source's call; ? = inconclusive; · = no result shown. Unless noted, calls follow the shape of the dose curve; as a rule, active = well fitted curve in the direction sought with a large enough effect; inconclusive = small, poorly fitted or top-dose-only effect, or another doubt; inactive = no such curve, though single readings can be large; an effect the other way counts as inactive or inconclusive.
SMILES,CHX counter,Pf growth 48h,NS1 function inh,Shiga inhibitor,Sm TGR inh,Pf growth 96h
O=C(N/N=C/c1ccc(N2CCOCC2)cc1)c1ccc(O)cc1,37*,32%,7%,73*,45µM*,-5%
O=C(CSc1nc(=O)[nH]c2c1CCCC2)NCc1ccc(Cl)cc1,·,·,·,·,2%,·
COC(=O)c1cc(-c2cccs2)nn1-c1ccccc1,-3,?,-5%,11,2%,-136%
COc1cc2c3cc1Oc1cc(ccc1O)C[C@@H]1c4c(cc(OC)c(O)c4Oc4ccc(cc4)C[C@H]3[N+](C)(C)CC2)CC[N+]1(C)C,·,·,-5%,·,·,·
c1nc2n(n1)C1=C(CCCC1)C1(CCCCC1)N2,9,?,·,8,9%,2.6µM*
O=C1c2ccccc2-c2nc3ccccc3cc21,34*,160%,-48%,69*,10%,-4%
CC1=NN(c2ccccc2)C(=O)C1N=Nc1ccc(S(N)(=O)=O)cc1 (stereo unspecified),1,?,4%,-3,9%,-10%
Cn1c(SCC(=O)Nc2cccc(F)c2)nc2c(c1=O)SCC2,1,?,9%,21,2%,2.6µM*
O=C(N/N=C\c1ccc(-c2ccccc2[N+](=O)[O-])o1)C1COc2ccccc2O1 (stereo unspecified),-7,-17%,9%,-14,-5%,?
CSC1=NCCN1C(=O)c1cccs1,-1,·,-15%,26,-22%,13µM*
COc1ccccc1-c1cc(C(=O)NCc2ccco2)no1,37*,31%,-18%,30,5%,·
O=C(O)C1CCN(C(=O)CSc2nc3cc(Cl)ccc3c(=O)n2Cc2ccccc2)CC1,-6,?,30%,-4,-9%,?
CCC(C)[C@H](NC(=O)[C@@H]1Cc2c([nH]c3ccccc23)C2c3ccccc3C(=O)N21)C(=O)N1CCC[C@@H]1C(=O)O (stereo partly specified),0,?,?,11,-1%,10µM*
Cn1c(NC2CCCCC2)cc(=O)n(C)c1=O,-2,?,-8%,-11,5%,10µM*
COC(=O)C1=CN(c2ccc(OC)cc2)C=C(C(=O)OC)C1c1cccc(F)c1,-2,?,-10%,-2,?,-6%
N#CC(=C=[N-])c1nc2ccccc2nc1-[n+]1cccc(NC(=O)c2ccc(F)cc2)c1,7,?,2%,11,-29%,?
Cc1oc(-c2ccc(-c3ccccc3)cc2)nc1CN(C)C1CCOC1 (stereo unspecified),60*,145%,2%,75*,-16%,?
CC(C)(C)c1ccc(Oc2ncccc2NC(=O)c2cccs2)cc1,-2,-16%,-12%,16,-6%,-16%
C#CCOCCOCCOCCNc1nc(N2CCN(C(=O)[C@H]([C@@H](C)O)n3cc(CCCCN)nn3)CC2)nc(N2CCN(C(=O)[C@H](CCCCN)n3cc(CCCC)nn3)CC2)n1,·,?,·,·,-12%,57%
Cc1cccc2c(=O)cc(CSc3ccccc3NC(=O)c3cccc(Cl)c3)[nH]c12,·,·,·,·,-1%,·
O=C(Nc1nc(-c2ccccn2)cs1)Nc1ccc(F)cc1F,35*,1.5µM*,-24%,85*,5%,1.7µM*
O=C(Nc1ccc2c(c1)OCO2)c1nn(-c2ccccc2)c(=O)c2ccccc12,-4,12µM*,-15%,-8,-8%,13µM*
N#CC(=C=[N-])c1nc2ccccc2nc1-[n+]1cccc(NC(=O)c2ccccc2)c1,-1,?,-3%,-14,40µM*,39%
Cc1cc(C)c2c(CC(=O)Nc3c(C(=O)c4ccc(F)cc4)oc4ccccc34)coc2c1,·,·,·,·,10%,·
CCCC(=O)Nc1ncnc2c1ncn2C1OC2COP(=O)(O)OC2C1OC(=O)CCC (stereo unspecified),·,-15%,·,·,·,-20%
SMILES,CHX counter,Pf growth 48h,NS1 function inh,Shiga inhibitor,Sm TGR inh,Pf growth 96h
CCOc1ccc(-c2c(C(=O)N/N=C/c3ccc(Cl)cc3)nnn2-c2nonc2N)cc1,-2,9.3µM*,5%,1,-4%,?
C/C(Cl)=C/CSc1nn2c(=O)c3ccccc3nc2s1,41*,·,-65%,62*,-10%,46%
CCOc1ccccc1NC(=O)Cn1nc(-c2ccco2)ccc1=O,-5,?,3%,-7,16µM*,-3%
CCOc1cccc(/C=N/N=C/c2cccc(OCC)c2O)c1O,15,0%,0%,70,-2%,-2%
C=CCn1c(O)c(N=NC(=S)Nc2ccccc2F)c2cc(S(=O)(=O)N3CCOCC3)ccc21,1,6.6µM*,·,-8,-3%,35%
Cc1ccccc1OCC(=O)NCCS(=O)(=O)N1CCN(c2ccc(F)cc2)CC1,·,7%,·,·,2%,52%
CSc1ccc(CN2CCCC(N3CCN(c4ccccc4)CC3)C2)cc1 (stereo unspecified),-1,?,-8%,-2,-8%,9.3µM*
Cc1cccc(C(=O)NNc2ncnc3c2cnn3C)c1,30*,-3%,·,36,7%,-72%
O=C(/C=C/c1cccc([N+](=O)[O-])c1)N1CCN(c2ccccn2)CC1,-2,39%,-11%,-7,-11%,?
CCOc1ccc2[nH]c(=O)c(C(c3nnnn3Cc3ccco3)N3CCCC(C)C3)cc2c1 (stereo unspecified),7,?,-23%,-7,11µM*,23%
COc1cc2ncnc(NCc3ccccc3)c2cc1OC,-4,?,12%,-7,3%,?
CCOc1cc2[nH]c(=S)n(C(C)C)c(=O)c2cc1OCC,-1,·,19%,-7,-3%,8.3µM*
CCc1cc(=O)oc2cc(OCc3ccc(C(=O)O)o3)ccc12,15*,92%,3%,28,?,67%
CC1CCCCC1NC(=O)C1CCN(S(=O)(=O)c2cccc3nonc23)CC1 (stereo unspecified),-3,14%,-2%,14,0%,?
Nc1ncnc(Nc2ccc(S(N)(=O)=O)cc2)n1,-4,8%,3%,-4,3%,-8%
CC(C)CCNC(=O)c1ccc2c(c1)NC(=O)C(CS(=O)(=O)Cc1ccc(F)cc1)N2 (stereo unspecified),·,·,·,·,-20%,·
CCNC(=O)O/N=C(\C)c1sc(-c2ccc(Cl)cc2)nc1C,52*,180%,-63%,114*,23%,244%
CCCCOc1ccc(N(CC(=O)NCc2ccccc2)C(=O)c2csnn2)cc1,27,-9%,-6%,30*,6%,-25%
CCOC(=O)C1CCCN(CC(=O)Nc2nc(-c3ccccc3)cs2)C1 (stereo unspecified),-4,?,-54%,·,-1%,0%
COc1cccc(C2Nc3ccccc3-c3nnc(SCc4ccccc4)nc3O2)c1OC (stereo unspecified),·,·,·,·,-1%,·
Cc1ccc(NC(=O)CCCn2c(=O)c3cccn3c3cccnc32)c(Cl)c1,·,·,·,·,5%,·
O=c1ccc(-c2ccc(S(=O)(=O)NCC3CCN(Cc4ccccc4F)CC3)s2)n[nH]1,-2,?,-5%,-9,6%,2.9µM*
Cc1ccc(N=Cc2c(O)ccc3ccccc23)cc1F,12,9%,?,15,-31%,?
CC(C)NC(=O)c1cnc2sc(N3CCCCCC3)nn2c1=O,·,·,·,·,0%,·
COc1cccc(C(=O)Nc2ccccc2OCc2cc(=O)n3cc(C)ccc3n2)c1,·,·,·,·,-3%,·
COc1ccc(C2CC(c3ccc4ccccc4c3)=NN2C(=O)CN2CCC(C(N)=O)CC2)cc1 (stereo unspecified),57*,?,·,79*,5%,?
Nc1ccc2nc(C(F)(F)F)[nH]c2c1,0,3%,0%,-6,·,31%
COc1ccccc1N(C)S(=O)(=O)c1ccc(C(=O)N(C)Cc2ccc(OC(F)F)cc2)cc1,·,12µM*,·,·,-8%,?
